PubChem BioAssay
A number with no mark means an inactive call. The rule behind the calls is not given here.

tested on: Aerobactin synthetase IucA (Klebsiella pneumoniae hvKP1); assay: IucA enzyme inhibition, primary screen, biochemical, Spectrum library (AID 1346200); conditions: malachite green pyrophosphate, A620, at 8 µM, stronger effect = lower value;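 note: 100% = wells without compound and 0% = wells lacking enzyme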

Row | Compound | activity remaining [%]
1 | Oc1cc(O)c2c(c1)O[C@H](c1ccc(O)c(O)c1)[C@H](O)C2 | 99.8
2 | CC(=O)O[C@H]1CCC2(C)C3=C(CCC2C1(C)C)[C@]1(C)CCC(C(C)CCC=C(C)C)[C@@]1(C)CC3 (stereo not given in full) | 111
3 | NC(=O)c1ccc([N+](=O)[O-])cc1Cl | 107
4 | CCCCCCCCCCCCCCCC(=O)OC/C=C(C)/C=C/C=C(C)/C=C/C1=C(C)CCCC1(C)C | 89
5 | O=C1C[C@@H](c2ccc(O)cc2)Oc2cc(O)cc(O)c21 | 95.7
6 | CN1C2CC(OC(=O)[C@H](CO)c3ccccc3)C[C@H]1[C@H]1OC21 (stereo not given in full) | 109
7 | CC(=O)O[C@@H]1CC2C(C)(C)C=CC(=O)[C@]2(C)C2CC[C@@]3(C)[C@H](c4ccoc4)OC(=O)C4OC43[C@@]21C (stereo not given in full) | 119
8 | COc1ccc2nc(S(=O)Cc3ncc(C)c(OC)c3C)[nH]c2c1 (stereo not given) | 126
9 | NC(N)=O | 91.3
10 | COc1cc2ccc(=O)oc2c(O)c1O | 112
11 | C[C@H](N)[C@H](O)c1cccc(O)c1 | 115
12 | CCCSc1ccc2nc(NC(=O)OC)[nH]c2c1 | 111
13 | C[C@H]1[C@H](C)CC[C@]2(C(=O)O)CC[C@]3(C)C(=CCC4[C@@]5(C)C[C@@H](O)[C@H](O)[C@@](C)(CO)C5[C@H](O)C[C@]43C)[C@H]12 (stereo not given in full) | 110
14 | CCC(=O)NCC[C@@H]1CCc2ccc3c(c21)CCO3 | 120
15 | CC(=O)Oc1ccc(-c2cc(=O)c3c(OC(C)=O)cc(OC(C)=O)cc3o2)cc1 | 122
16 | OCC(O)C(O)C(O)C(O)C(O)CO (stereo not given) | 93
17 | C[C@H]1[C@H](C)CC[C@]2(C(=O)O)CC[C@]3(C)C(=CCC4[C@@]5(C)C[C@@H](O)[C@H](O)[C@@](C)(CO)C5CC[C@]43C)[C@H]12 (stereo not given in full) | 102
18 | CCCCCCCCCCCCCCCCCCOCC(O)CO (stereo not given) | 104
19 | CO/N=C(/C(=O)NC1C(=O)N2C(C(=O)OC(C)OC(C)=O)=C(COC(N)=O)CSC12)c1ccco1 (stereo not given) | 114
20 | COc1cc(OC)c2c(=O)c(-c3ccc4c(c3)OCO4)coc2c1 | 98

Row | Compound | activity remaining [%]
21 | Cc1c(N(C)CS(=O)(=O)O)c(=O)n(-c2ccccc2)n1C | 97.1
22 | C=C1C(=O)O[C@@H]2C[C@@]3(C)CCC[C@H](C)C3=C[C@H]12 | 97.8
23 | CC(C)=CCc1c2c(c3occ(-c4ccc(O)c(O)c4)c(=O)c3c1O)C=CC(C)(C)O2 | 120
24 | COc1cc(C/C=C/c2ccccc2)c(OC)cc1O | 113
25 | COc1cc(C)c(C(=O)Oc2cc(C)c(C(=O)O)c(O)c2C)c(OC)c1C | 91.1
26 | Nc1ccc(C(=O)O)c(O)c1 | 108
27 | CC(C)=CCc1c2c(c3occ(-c4ccc(O)cc4)c(=O)c3c1O)C=CC(C)(C)O2 | 99.3
28 | C[C@]12CCC3c4ccc(OS(=O)(=O)O)cc4CCC3C1CCC2=O (stereo not given in full) | 122
29 | O=C1O[C@@H](CO)[C@H](O)[C@@H](O)[C@@H]1O | 113
30 | COc1ccc(/C=C/C(=O)c2ccc(O)cc2O)cc1OC | 93.4
31 | COc1cc(-c2coc3cc(OCc4ccccc4)c(OC)c(O)c3c2=O)cc(O)c1OC | 122
32 | CC(C)=CCCC1(C)C=Cc2c(O)c3c(c(CC=C(C)C)c2O1)OC12C(=CC4CC1C(C)(C)OC2(C/C=C(\C)C(N)=O)C4=O)C3=O (stereo not given) | 99.6
33 | CCCC(=O)O[C@]1(C(=O)CO)CCC2[C@@H]3CCC4=CC(=O)CC[C@]4(C)C3[C@@H](O)C[C@@]21C (stereo not given in full) | 79
34 | Cc1cc(NC(=O)C2=C(O)c3ccccc3S(=O)(=O)N2C)no1 | 94.1
35 | CCC(=O)OCC(=O)[C@@]1(OC(=O)CC)[C@@H](C)CC2C3CCC4=CC(=O)C=C[C@]4(C)C3(F)[C@@H](O)C[C@@]21C (stereo not given in full) | 125
36 | CC(CCC(=O)O)[C@H]1CCC2C3CC[C@@H]4CCCC[C@]4(C)C3CC[C@@]21C (stereo not given in full) | 108
37 | C/C1=C\CC(C)(C)/C=C/CC2(C)OC2CC1 (stereo not given) | 107
38 | C[C@H]1[C@H]2CCC3C4CC=C5C[C@@H](N(C)C)CC[C@]5(C)C4CC[C@@]32CN1C (stereo not given in full) | 119
39 | COc1cc(/C=C/C(=O)O)cc(OC)c1OC | 111
40 | COc1ccccc1OCC(O)CO (stereo not given) | 94.5
